Source: PubChem BioAssay (Tox21)
Several values for one entry are separate records, joined by “and”; a condition that tells them apart may be missing. Equal entries are not always repeated. Records with an inconclusive call do not appear. Activity calls are given as the source filed them. Calls follow the shape of the dose curve; as a rule, active = well fitted inhibition curve with a large enough effect in the signal ratio in the repeat runs; inconclusive = weak or mixed curves, or effect the other way; inactive = flat fitted curve, though single readings scatter; the % refers to the signal ratio.

Test: qHTS assay for small molecule disruptors of the mitochondrial membrane potential (AID 720635)
Conditions: HepG2 mitochondrial membrane potential, Mito-MPS dye ratio; series mostly up to 83.2 µM; ratio activity, negative = MMP loss: at the top concentration
Description: U.S. Tox21 Program National Center for Advancing Translational Sciences [NCATS] NIH Chemical Genomics Center [NCGC] U.S. Environmental Protection Agency [EPA] National Institutes of Environmental Health Sciences [NIEHS] National Toxicology Program [NTP] U.S. Food and Drug Administration [FDA] Tox21 Assay Overview: Mitochondrial membrane potential (MMP), one of the parameters for mitochondrial function, is generated by mitochondrial electron transport chain that creates an electrochemical gradient by a series of redox reactions. This gradient drives the synthesis of ATP, a crucial molecule for various cellular processes. Measuring MMP in living cells is commonly used to assess the effect of chemicals on mitochondrial function. […] The dye accumulates in the mitochondria of healthy cells as aggregates, with red fluorescence. The mitochondrial potential collapses and the dye can no longer accumulate in the mitochondria and remains in the cytoplasm in monomers, with green fluorescence.
Tox21 Assay Protocol Summary: 2,000 HepG2 cells in 5 uL/well were dispensed into black, clear-bottom 1536-well plates using a Multidrop Combi (Thermo Scientific) dispenser. The assay plates were incubated overnight at 37C to allow cells to attach to the wells, followed by the transfer of 23 nL compound or DMSO vehicle by a pin tool (Kalypsys). The plates were incubated for 1 hr at 37C and 5% CO2, followed by the addition of 5 uL of 2X Mito-MPS dye (BD Biosciences) into each well using Flying Reagent Dispenser (Aurora Discovery) and then following 30 min incubation at 37C. Fluorescence intensity (490nm excitation and 535nm emission for monomers; and 540nm excitation and 590nm emissions for aggregates) was measured using an Envision plate reader.
% is scaled to controls: 0 for no effect and ±100 for the full control effect; potency is read from the fitted curve at half-maximal effect.

SMILES	Potency	ratio activity, negative = MMP loss
Cc1cc(N)c2cc(NC(=O)Nc3ccc4nc(C)cc(N)c4c3)ccc2n1	22.1 µM (active)	–
O=CC1CC=CCC1 (stereo not given)	–	-7.07% (inactive)
CCOC(=O)COC(=O)c1cc(Oc2ccc(C(F)(F)F)cc2Cl)ccc1[N+](=O)[O-]	61.1 µM (active)	–
CCCCCCCCCCCCN1CCCCCC1=O	27.3 µM (active)	–
COC(=O)C1=C(C)NC(COC(N)=O)=C(C(=O)OC(C)C)C1c1cccc(Cl)c1Cl (stereo not given)	26.6 µM (active)	–
CN1C[C@H]2c3ccccc3Oc3ccc(Cl)cc3[C@@H]2C1	–	-13.7% (inactive)
CCCCCCCCCc1ccc(OCCOCCO)cc1	10.6 µM (active) and 1.44 µM (active)	–
CNC(=O)CN(CCN(CCN(CC(=O)[O-])CC(=O)NC)CC(=O)[O-])CC(=O)[O-].O.[Gd+3]	–	9.22% (inactive)
OCCNCc1ccccc1	–	25.8% (inactive)
COc1cc2nc(N(C)CCCNC(=O)C3CCCO3)nc(N)c2cc1OC (stereo not given)	–	-15.6% [at 39.1 µM] (inactive)
CCN(CC)CCNC(=O)c1cc(Br)c(N)cc1OC	–	-10.2% (inactive)
OC[C@H]1O[C@@H](OCCc2ccc(O)cc2)[C@H](O)[C@@H](O)[C@@H]1O	–	6.5% (inactive)
O=C1OC(CN2CCOCC2)CN1/N=C/c1ccc([N+](=O)[O-])o1 (stereo not given)	–	-4.56% [at 39.1 µM] (inactive)
O=C(OCCc1ccccc1)c1ccccc1	–	-10.2% (inactive)
CC1CCC(=O)C1=O (stereo not given)	–	10.2% [at 95.3 µM] (inactive)
Cc1[nH]c(C)c(Cl)c(=O)c1Cl	–	20.2% (inactive)
O=C(O)CNCC(=O)O	–	15% [at 8.08 µM] (inactive)
O=C1C(O)=C(O)C(=O)C(O)=C1O	–	14.4% (inactive)
CCOC(=O)NCCOc1ccc(Oc2ccccc2)cc1	27.3 µM (active)	–
COc1cccc(N(C)C(=S)Oc2ccc3c(c2)CCCC3)n1	29.8 µM (active)	–

SMILES	Potency	ratio activity, negative = MMP loss
CCCCCCCC/C=C\CCCCCCCC(=O)OCC	–	14.8% (inactive)
O=C(O)c1ccco1	–	23.7% (inactive)
CC[N+](C)(CC)CCOC(=O)C(O)(c1ccccc1)C1CCCCC1 (stereo not given)	–	-3.94% (inactive)
CCCCC(CC)CN1C(=O)C2C3C=CC(C3)C2C1=O (stereo not given)	6.11 µM (active)	–
C=C(C)C(=O)OCCO	–	-6.32% [at 95.3 µM] (inactive)
CC(C)CC(=O)C1C(=O)c2ccccc2C1=O	4.33 µM (active)	–
O=S(=O)(Oc1ccc(Cl)cc1)c1ccccc1	19.3 µM (active)	–
CC[N+]1(CC)CCC(=C(c2ccccc2)c2ccccc2)C1C (stereo not given)	–	-8.37% (inactive)
O=[N+]([O-])c1ccc2[nH]ncc2c1	38.5 µM (active)	–
CCCCC(CC)COC(=O)CCCCCCCCC(=O)OCC(CC)CCCC (stereo not given)	–	12.3% (inactive)
CCCCCCc1ccc(-c2ccc(C#N)cc2)cc1	26.8 µM (active)	–
C=CC(=O)OCCOCCOCCOCCOC(=O)C=C	–	28.5% (inactive)
O=C1OC(=O)C2C3C=CC(C3)C12 (stereo not given)	–	7.25% (inactive)
Brc1c2ccccc2cc2ccccc12	30.9 µM (active)	–
CC(C)C[C@H]1C(=O)N2CCC[C@H]2[C@]2(O)O[C@](NC(=O)[C@@H]3C=C4c5cccc6[nH]c(Br)c(c56)C[C@H]4N(C)C3)(C(C)C)C(=O)N12	10.6 µM (active) and 8.23 µM (active)	–
CCn1cc(C(=O)O)c(=O)c2cnc(N3CCNCC3)nc21	–	17.1% [at 39.1 µM] (inactive)
NCC(=O)O	–	2.74% (inactive)
Cc1cccc(Nc2ccccc2)c1	43.3 µM (active)	–
C1CCCNCCC1	–	15.4% (inactive)
CCCCOC(=O)CCCCCCCC(=O)OCCCC	–	17% (inactive)
